The first assay has as its target T1, SPDEF (Homo sapiens, UniProt O95238 1-335).
T1 sequence: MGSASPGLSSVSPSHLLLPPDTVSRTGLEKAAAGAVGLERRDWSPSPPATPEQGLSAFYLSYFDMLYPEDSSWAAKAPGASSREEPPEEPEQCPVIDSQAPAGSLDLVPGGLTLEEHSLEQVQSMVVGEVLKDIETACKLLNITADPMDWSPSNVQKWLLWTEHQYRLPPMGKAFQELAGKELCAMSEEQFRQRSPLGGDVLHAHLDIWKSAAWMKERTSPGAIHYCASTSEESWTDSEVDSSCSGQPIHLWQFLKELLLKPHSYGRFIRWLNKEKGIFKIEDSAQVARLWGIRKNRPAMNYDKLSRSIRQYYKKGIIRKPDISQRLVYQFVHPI
Kind of assay: DAPPL (digital affinity profiling via proximity ligation, sequencing); 10 mM Tris-HCl pH 7.5, 50 mM NaCl, 1 mM DTT, 4% glycerol, room temperature, 30 min; GST-TFs on glutathione beads, 16-mer random dsDNA library, 0.1% formaldehyde crosslink after washing; high values mean tight binding. The settings on record: protein: recombinant; tags: N-terminal GST; dsDNA, one strand shown. In short, it runs like this: (§1)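 Binding signal is given per hexamer as its read frequency for a factor divided by its frequency in the tag-only sample. GST-fused human transcription factors were expressed in yeast, captured on glutathione beads, barcoded with DNA and pooled with that sample, then incubated with 200 nmole of a 16-mer random double-stranded DNA library in Tris/NaCl/DTT/glycerol buffer for 30 min at room temperature. The pools were then washed, crosslinked, proximity-ligated, amplified by PCR and sequenced on an Illumina NextSeq500.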
As to TTGTAT, the binding signal was 1.41 fold enrichment (6-mer frequency, TF over GST control).
In the case of ATGACC, the binding signal is 1.59 fold enrichment (6-mer frequency, TF over GST control).
As for AATGCC, the binding signal is 1.21 fold enrichment (6-mer frequency, TF over GST control).
As to TACTAT, the binding signal is 1.37 fold enrichment (6-mer frequency, TF over GST control).
Still for that read-out and setting: the value for TATTCC was 1.83 fold enrichment (6-mer frequency, TF over GST control); that for TTTCTA was 1.39 fold enrichment (6-mer frequency, TF over GST control); that for TCTCTA was 1.24 fold enrichment (6-mer frequency, TF over GST control).
Still for that read-out and setting: the value for CCGAAC was 1.28 fold enrichment (6-mer frequency, TF over GST control); that for CTGCGA was 1.37 fold enrichment (6-mer frequency, TF over GST control).
On the same count and under the same terms, under GTATCC stands 3.14 fold enrichment (6-mer frequency, TF over GST control); under TCCTTC, 2.21 fold enrichment (6-mer frequency, TF over GST control); under TTAACC, 1.35 fold enrichment (6-mer frequency, TF over GST control).
Consider ATTATA, for which the binding signal was 1.23 fold enrichment (6-mer frequency, TF over GST control).
The same measure, in the same setting: the value for TCATTC was 1.09 fold enrichment (6-mer frequency, TF over GST control); that for AAGTTC was 1.54 fold enrichment (6-mer frequency, TF over GST control).
On the same count and under the same terms, the value for TGCTTC was 2.39 fold enrichment (6-mer frequency, TF over GST control); that for ACAATC was 1.16 fold enrichment (6-mer frequency, TF over GST control).
On the same count and under the same terms, the value for TTTCCG was 3.35 fold enrichment (6-mer frequency, TF over GST control); that for GATGGC was 1.29 fold enrichment (6-mer frequency, TF over GST control).
On to TCCCAT, for which the binding signal was 1.23 fold enrichment (6-mer frequency, TF over GST control).

A further assay deals with T2, ETV7 (Homo sapiens, UniProt Q9Y603 1-341).
T2 sequence: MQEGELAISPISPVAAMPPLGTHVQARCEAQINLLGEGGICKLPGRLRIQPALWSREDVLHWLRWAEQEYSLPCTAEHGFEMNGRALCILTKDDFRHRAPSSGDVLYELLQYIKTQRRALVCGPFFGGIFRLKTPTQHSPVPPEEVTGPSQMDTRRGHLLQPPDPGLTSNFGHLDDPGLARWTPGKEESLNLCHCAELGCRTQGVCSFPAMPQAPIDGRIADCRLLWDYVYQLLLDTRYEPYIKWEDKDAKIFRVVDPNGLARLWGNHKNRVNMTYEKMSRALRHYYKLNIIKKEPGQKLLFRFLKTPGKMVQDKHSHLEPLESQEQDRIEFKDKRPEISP
The description is as above. The following applies: protein: recombinant; tags: N-terminal GST; dsDNA, one strand shown. In short, it runs like this:
as §1
Take GACTCT: the binding signal was 1.23 fold enrichment (6-mer frequency, TF over GST control).
The same measure, in the same setting: the value for TTCAAG was 1.28 fold enrichment (6-mer frequency, TF over GST control).
On the same count and under the same terms, the value for GCTTTG was 1.44 fold enrichment (6-mer frequency, TF over GST control); that for TCACCT was 1.19 fold enrichment (6-mer frequency, TF over GST control).
On the same count and under the same terms, under TGTTGC stands 1.27 fold enrichment (6-mer frequency, TF over GST control).
Turning to CCTTAA, the binding signal was 1.21 fold enrichment (6-mer frequency, TF over GST control).
The same measure, in the same setting: under ACTTCC stands 7.8 fold enrichment (6-mer frequency, TF over GST control); under TGTTAA, 1.1 fold enrichment (6-mer frequency, TF over GST control); under TTACTA, 1.36 fold enrichment (6-mer frequency, TF over GST control).
Still for that read-out and setting: under GATTCC stands 1.11 fold enrichment (6-mer frequency, TF over GST control).
Same read-out and setting: the value for TTACTC was 1.29 fold enrichment (6-mer frequency, TF over GST control).
Regarding AAGTAA, the binding signal is 1.27 fold enrichment (6-mer frequency, TF over GST control).
Same read-out and setting: the value for ATCTGG was 1.14 fold enrichment (6-mer frequency, TF over GST control); that for GAAATC was 1.46 fold enrichment (6-mer frequency, TF over GST control); that for AACCCT was 1.24 fold enrichment (6-mer frequency, TF over GST control).
The same measure, in the same setting: the value for TCTCAC was 1.24 fold enrichment (6-mer frequency, TF over GST control); that for TTTAAA was 1.36 fold enrichment (6-mer frequency, TF over GST control).
For CTATGC, the binding signal was 1.42 fold enrichment (6-mer frequency, TF over GST control).
Still for that read-out and setting: the value for CATCCT was 1.5 fold enrichment (6-mer frequency, TF over GST control); that for TCTTTG was 1.27 fold enrichment (6-mer frequency, TF over GST control); that for TTGTAT was 1.21 fold enrichment (6-mer frequency, TF over GST control).
On the same count and under the same terms, under ATGACC stands 1.51 fold enrichment (6-mer frequency, TF over GST control); under AATGCC, 1.22 fold enrichment (6-mer frequency, TF over GST control); under TACTAT, 1.35 fold enrichment (6-mer frequency, TF over GST control).
Still for that read-out and setting: under TATTCC stands 1.66 fold enrichment (6-mer frequency, TF over GST control); under TTTCTA, 1.37 fold enrichment (6-mer frequency, TF over GST control).
With TCTCTA, the binding signal was 1.34 fold enrichment (6-mer frequency, TF over GST control).
On the same count and under the same terms, under CCGAAC stands 1.14 fold enrichment (6-mer frequency, TF over GST control); under CTGCGA, 1.26 fold enrichment (6-mer frequency, TF over GST control).
On the same count and under the same terms, the value for GTATCC was 1.69 fold enrichment (6-mer frequency, TF over GST control); that for TCCTTC was 1.92 fold enrichment (6-mer frequency, TF over GST control).
The same measure, in the same setting: the value for TTAACC was 1.23 fold enrichment (6-mer frequency, TF over GST control); that for ATTATA was 1.37 fold enrichment (6-mer frequency, TF over GST control).
For the sequence TCATTC, the binding signal is 1.15 fold enrichment (6-mer frequency, TF over GST control).
Consider AAGTTC, for which the binding signal is 1.4 fold enrichment (6-mer frequency, TF over GST control).
The same measure, in the same setting: under TGCTTC stands 2.13 fold enrichment (6-mer frequency, TF over GST control); under ACAATC, 1.16 fold enrichment (6-mer frequency, TF over GST control).
On the same count and under the same terms, the value for TTTCCG was 3.55 fold enrichment (6-mer frequency, TF over GST control); that for GATGGC was 1.26 fold enrichment (6-mer frequency, TF over GST control).
On the same count and under the same terms, under TCCCAT stands 1.28 fold enrichment (6-mer frequency, TF over GST control).

Another assay has as its target T3, ELF5 (Homo sapiens, UniProt Q9UKW6-2 1-255).
T3 sequence: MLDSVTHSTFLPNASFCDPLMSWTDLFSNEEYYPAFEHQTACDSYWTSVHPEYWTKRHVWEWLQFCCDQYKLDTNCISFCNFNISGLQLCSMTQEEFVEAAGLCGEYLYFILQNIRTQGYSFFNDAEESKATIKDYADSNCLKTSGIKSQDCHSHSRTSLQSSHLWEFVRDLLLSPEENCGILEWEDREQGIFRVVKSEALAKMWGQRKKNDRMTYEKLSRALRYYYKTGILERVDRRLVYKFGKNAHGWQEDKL
Described as above. The following applies: protein: recombinant; tags: N-terminal GST; dsDNA, one strand shown. In short, it runs like this: as §1
Take GACTCT: the binding signal was 1.22 fold enrichment (6-mer frequency, TF over GST control).
Same read-out and setting: the value for TTCAAG was 1.18 fold enrichment (6-mer frequency, TF over GST control); that for GCTTTG was 1.13 fold enrichment (6-mer frequency, TF over GST control); that for TCACCT was 1.21 fold enrichment (6-mer frequency, TF over GST control).
On the same count and under the same terms, the value for TGTTGC was 1.3 fold enrichment (6-mer frequency, TF over GST control); that for CCTTAA was 1.44 fold enrichment (6-mer frequency, TF over GST control); that for ACTTCC was 12.5 fold enrichment (6-mer frequency, TF over GST control).
Consider TGTTAA, for which the binding signal is 1.13 fold enrichment (6-mer frequency, TF over GST control).
The same measure, in the same setting: the value for TTACTA was 1.19 fold enrichment (6-mer frequency, TF over GST control).
On the same count and under the same terms, under GATTCC stands 1.21 fold enrichment (6-mer frequency, TF over GST control); under TTACTC, 1.21 fold enrichment (6-mer frequency, TF over GST control); under AAGTAA, 1.42 fold enrichment (6-mer frequency, TF over GST control).
Same read-out and setting: under ATCTGG stands 1.11 fold enrichment (6-mer frequency, TF over GST control); under GAAATC, 1.58 fold enrichment (6-mer frequency, TF over GST control); under AACCCT, 1.28 fold enrichment (6-mer frequency, TF over GST control).
As to TCTCAC, the binding signal is 1.37 fold enrichment (6-mer frequency, TF over GST control).
Still for that read-out and setting: the value for TTTAAA was 1.19 fold enrichment (6-mer frequency, TF over GST control).
On the same count and under the same terms, under CTATGC stands 1.33 fold enrichment (6-mer frequency, TF over GST control); under CATCCT, 2.13 fold enrichment (6-mer frequency, TF over GST control).
Take TCTTTG: the binding signal was 1.09 fold enrichment (6-mer frequency, TF over GST control).
Same read-out and setting: under TTGTAT stands 1.35 fold enrichment (6-mer frequency, TF over GST control); under ATGACC, 1.56 fold enrichment (6-mer frequency, TF over GST control); under AATGCC, 1.21 fold enrichment (6-mer frequency, TF over GST control).
Turning to TACTAT, the binding signal was 1.27 fold enrichment (6-mer frequency, TF over GST control).
On the same count and under the same terms, the value for TATTCC was 1.99 fold enrichment (6-mer frequency, TF over GST control); that for TTTCTA was 1.31 fold enrichment (6-mer frequency, TF over GST control).
Still for that read-out and setting: the value for TCTCTA was 1.21 fold enrichment (6-mer frequency, TF over GST control); that for CCGAAC was 1.21 fold enrichment (6-mer frequency, TF over GST control); that for CTGCGA was 1.28 fold enrichment (6-mer frequency, TF over GST control).
The same measure, in the same setting: under GTATCC stands 2.1 fold enrichment (6-mer frequency, TF over GST control).
Take TCCTTC: the binding signal was 3.06 fold enrichment (6-mer frequency, TF over GST control).
Regarding TTAACC, the binding signal is 1.28 fold enrichment (6-mer frequency, TF over GST control).
The same measure, in the same setting: under ATTATA stands 1.24 fold enrichment (6-mer frequency, TF over GST control); under TCATTC, 1.12 fold enrichment (6-mer frequency, TF over GST control).
On the same count and under the same terms, the value for AAGTTC was 1.57 fold enrichment (6-mer frequency, TF over GST control).
Turning to TGCTTC, the binding signal is 2.66 fold enrichment (6-mer frequency, TF over GST control).
On the same count and under the same terms, the value for ACAATC was 1.19 fold enrichment (6-mer frequency, TF over GST control); that for TTTCCG was 5.34 fold enrichment (6-mer frequency, TF over GST control); that for GATGGC was 1.3 fold enrichment (6-mer frequency, TF over GST control).
The same measure, in the same setting: under TCCCAT stands 1.44 fold enrichment (6-mer frequency, TF over GST control).

(Values after article PMC7862700, “An all-to-all approach to the identification of sequence-specific readers for epigenetic DNA modifications on cytosine”.)
